Values joined by “and” are separate entries in the source; they are usually repeats but may differ in a detail not shown here. Identical values can stand only once. The panel holds about 83,000 compounds, 20% with a hit somewhere; the sample as a whole holds those more often.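 For each line, cells grew in 96-well plates with the test compound present at a single concentration for 48 hours.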 Active and inactive are the calls of the source. The calls were made as follows: active = growth percent below 10; inactive = the rest.

In PubChem BioAssay (NCI) one finds growth data, which are given here for eight compounds.

Some test systems named below: HCT-15 colon; HT29 colon; SNB-75 CNS; U251 CNS; PC-3 prostate; SK-MEL-5 melanoma; UACC-62 melanoma; LOX IMVI melanoma; SK-MEL-28 melanoma; SK-MEL-2 melanoma; EKVX NSCLC; SN12C renal; UO-31 renal; TK-10 renal; ACHN renal; CAKI-1 renal; CCRF-CEM leukemia; SNB-19 CNS; A498 renal; HL-60(TB) leukemia.
What all share (test): NCI-60 one-dose screen, 48 h (100 = growth as untreated, 0 = no growth, -100 = all killed)
Common to all, as to settings: 10 µM unless noted

Consider `COc1cc2c(cc1OC)[C@@H]1C(=O)c3ccc4c(c3O[C@@H]1CO2)C[C@H](C(C)C)O4`, for which the growth was 79.1% (inactive) with HCT-15 colon; 83.1% (inactive) in the assay on HT29 colon; 90.1% (inactive) in the assay on SNB-75 CNS; 57.8% (inactive) in the assay with U251 CNS; 9.13% (active) with PC-3 prostate; 17.9% (inactive) in the assay with SK-MEL-5 melanoma. The growth in the assay with UACC-62 melanoma is 66.7% (inactive); with LOX IMVI melanoma, 53% (inactive); in the assay with SK-MEL-28 melanoma it was 98.5% (inactive); in the assay on SK-MEL-2 melanoma it was 91% (inactive); in the assay with EKVX NSCLC it was 26.7% (inactive); in the assay with SN12C renal, 86.9% (inactive). Further, the growth in the assay with UO-31 renal is 46.1% (inactive); in the assay with TK-10 renal, 70.3% (inactive); in the assay with ACHN renal it was 59.3% (inactive); in the assay on CAKI-1 renal it was 45.1% (inactive); in the assay with CCRF-CEM leukemia, 42.6% (inactive).

On to `CC1=C(C)C(=O)O[C@@H]([C@](C)(O)[C@]2(O)CC[C@@]3(O)[C@@H]4C[C@H]5O[C@]56CC=CC(=O)[C@]6(C)[C@H]4CC[C@]23C)C1`, for which the growth was -1.03% (active) in the assay with HCT-15 colon; 1.74% (active) in the assay with HT29 colon; -11.3% (active) in the assay on SNB-75 CNS; 30.8% (inactive) with SNB-19 CNS; 11.2% (inactive) with PC-3 prostate; -15.6% (active) with SK-MEL-5 melanoma. The growth is -5.31% (active) with UACC-62 melanoma; -54.7% (active) in the assay with LOX IMVI melanoma; 1.96% (active) in the assay with SK-MEL-28 melanoma; -24.6% (active) in the assay on SK-MEL-2 melanoma; 3.65% (active) in the assay on SN12C renal; -24.3% (active) in the assay on UO-31 renal. Besides, the growth in the assay with TK-10 renal was -48% (active); with CAKI-1 renal, -49% (active); with A498 renal it was -59.9% (active); with HL-60(TB) leukemia it was -36.9% (active); in the assay with CCRF-CEM leukemia, -8.66% (active).

For the compound `O=[N+]([O-])c1ccc(CI)cc1`, the growth in the assay on HCT-15 colon is 8.86% (active); in the assay with HT29 colon, 47.8% (inactive); in the assay on SNB-75 CNS, 96.4% (inactive); with SNB-19 CNS it was 106% (inactive); in the assay on PC-3 prostate, 95.6% (inactive); with UACC-62 melanoma, 79.6% (inactive). For the same compound, the growth in the assay on SK-MEL-28 melanoma was 104% (inactive); with SN12C renal it was 60% (inactive); in the assay with UO-31 renal, 91.9% (inactive); in the assay on TK-10 renal it was 112% (inactive); in the assay with ACHN renal, 65.5% (inactive); in the assay on CAKI-1 renal, 54.5% (inactive). Besides, the growth is 64.4% (inactive) in the assay with HL-60(TB) leukemia and 21.5% (inactive) in the assay on CCRF-CEM leukemia.

For the compound `COc1cc2c(cc1OC)-c1c3c(cc4c1[C@@H](C2)N(C)CC4)OCO3`, the growth in the assay on HCT-15 colon was 29% (inactive); in the assay on HT29 colon, 29% (inactive); in the assay on SNB-75 CNS, 57.9% (inactive); in the assay with SNB-19 CNS, 48.4% (inactive); in the assay with U251 CNS, 39.3% (inactive); in the assay with PC-3 prostate, 39.8% (inactive). For the same compound, the growth in the assay on SK-MEL-5 melanoma was 57.9% (inactive); in the assay with UACC-62 melanoma, 45.2% (inactive); in the assay with LOX IMVI melanoma it was 26.2% (inactive); in the assay with SK-MEL-2 melanoma, 87.9% (inactive); in the assay on EKVX NSCLC, 66.7% (inactive); in the assay on SN12C renal, 43.8% (inactive). The growth was 67.3% (inactive) with TK-10 renal; 18.6% (inactive) in the assay with ACHN renal; 46.9% (inactive) in the assay with CAKI-1 renal; 57% (inactive) in the assay with A498 renal; 32.5% (inactive) in the assay with HL-60(TB) leukemia; 42.1% (inactive) with CCRF-CEM leukemia.

`COC12CC3(C)C(C4=CC(=O)OC4)CCC3(O)C3CCC4=CC(=O)CCC4(CO1)C32` (stereo not drawn): the growth was 101% (inactive) with HCT-15 colon; 103% (inactive) with HT29 colon; 90.6% (inactive) in the assay with SNB-75 CNS; 107% (inactive) with SNB-19 CNS; 103% (inactive) with U251 CNS; 106% (inactive) in the assay with SK-MEL-5 melanoma. The growth was 99.6% (inactive) in the assay on UACC-62 melanoma; 102% (inactive) in the assay on LOX IMVI melanoma; 122% (inactive) in the assay with SK-MEL-28 melanoma; 24.9% (inactive) in the assay with SK-MEL-2 melanoma; 103% (inactive) in the assay on EKVX NSCLC; 105% (inactive) with SN12C renal. Further, the growth with UO-31 renal was 80.7% (inactive); with TK-10 renal, 101% (inactive); in the assay on ACHN renal it was 96.8% (inactive); in the assay on CAKI-1 renal it was 105% (inactive); in the assay on A498 renal it was 120% (inactive); in the assay with CCRF-CEM leukemia it was 116% (inactive).

`COc1cc2c(c(OC)c1OC)-c1ccc(O)cc1[C@@H](NC(C)=O)CC2`: the growth is 4.26% (active) and 6.32% (active) with HCT-15 colon; 5.06% (active) in the assay with HT29 colon; 12.7% (inactive) and 14.9% (inactive) with SNB-75 CNS; 27.8% (inactive) and 26.4% (inactive) with SNB-19 CNS; 22.5% (inactive) and 18.3% (inactive) with U251 CNS; -24.2% (active) and -61.7% (active) in the assay on SK-MEL-5 melanoma. Besides, the growth in the assay with UACC-62 melanoma is 45.6% (inactive) and 24.4% (inactive); in the assay with LOX IMVI melanoma it was 12.1% (inactive) and 20.2% (inactive); in the assay with SK-MEL-28 melanoma, 52.3% (inactive) and 40% (inactive); in the assay on SK-MEL-2 melanoma it was 41.3% (inactive); in the assay on EKVX NSCLC it was 44% (inactive) and 22.6% (inactive); with SN12C renal, 29.1% (inactive) and 26.9% (inactive). Besides, the growth with UO-31 renal is 25.5% (inactive) and 33.2% (inactive); in the assay on TK-10 renal it was 11.1% (inactive) and 38.5% (inactive); in the assay with ACHN renal, 24.8% (inactive) and 25.8% (inactive); in the assay on CAKI-1 renal it was -5.9% (active) and 16.1% (inactive); in the assay on A498 renal, -12.9% (active); in the assay with HL-60(TB) leukemia it was -13.2% (active) and -32.3% (active). For the same compound, the growth with CCRF-CEM leukemia is 20.6% (inactive) and -8.81% (active).

`COC[C@H]1OC(=O)c2coc3c2[C@@]1(C)C1=C(C3=O)[C@@H]2CCC(=O)[C@@]2(C)C[C@H]1OC(C)=O`: the growth with HCT-15 colon was 53.8% (inactive); with HT29 colon, 34.4% (inactive); in the assay with SNB-75 CNS, -21% (active); in the assay on SNB-19 CNS, 66.2% (inactive); in the assay with U251 CNS, 70.5% (inactive); with PC-3 prostate, 25.1% (inactive). In addition, the growth was -16.9% (active) in the assay with SK-MEL-5 melanoma; 15.7% (inactive) in the assay on UACC-62 melanoma; 54.3% (inactive) in the assay on LOX IMVI melanoma; 17.3% (inactive) in the assay on SK-MEL-2 melanoma; 42.1% (inactive) in the assay with EKVX NSCLC; 43.3% (inactive) in the assay with SN12C renal. Moreover, the growth was 31.4% (inactive) in the assay with UO-31 renal; 38.8% (inactive) in the assay with TK-10 renal; 32.2% (inactive) in the assay on CAKI-1 renal; 25.8% (inactive) with HL-60(TB) leukemia; 46.6% (inactive) in the assay on CCRF-CEM leukemia.

Turning to `CC1OC(=O)C(C(C)C)NC(=O)C(C(C)C)OC(=O)C(C(C)C)NC(=O)C(C)OC(=O)C(C(C)C)NC(=O)C(C(C)C)OC(=O)C(C(C)C)NC(=O)C(C)OC(=O)C(C(C)C)NC(=O)C(C(C)C)OC(=O)C(C(C)C)NC1=O` (stereo not drawn), the growth with HCT-15 colon was -3.27% (active); in the assay with HT29 colon, -32.3% (active); in the assay with SNB-75 CNS, -18.5% (active); with U251 CNS, -41.9% (active); in the assay with PC-3 prostate, -49.8% (active); in the assay on SK-MEL-5 melanoma it was -74.5% (active). The growth in the assay on UACC-62 melanoma was 5.04% (active); with LOX IMVI melanoma, -26.4% (active); in the assay with SK-MEL-28 melanoma, -28.8% (active); in the assay on SK-MEL-2 melanoma it was -22.4% (active); in the assay with EKVX NSCLC, -23.9% (active); in the assay with SN12C renal, 3.04% (active). The growth in the assay with TK-10 renal is 24.6% (inactive); in the assay with ACHN renal, -16.5% (active); in the assay on CAKI-1 renal it was -5.02% (active); in the assay on A498 renal, -53.2% (active); in the assay on HL-60(TB) leukemia it was -44.6% (active); in the assay with CCRF-CEM leukemia, -20.1% (active).
